The source of these data is PubChem BioAssay.

Active and inactive are the calls of the source.

The test system of assay [1] is PRMT1 (protein arginine N-methyltransferase 1). Description: PRMT1 binders on small-molecule microarrays, primary screen, biochemical, small-molecule microarray, 635 nm fluorescence (AID 1088).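 Note: binding of Prmt1 protein to compounds spotted on small-molecule microarray slides.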 To be noted: small-molecule microarray binding, higher = more signal.
Assay [2] can be described thus: yeast growth modulation, basal conditions, primary screen, YJM789 clinical isolate, OD600, 24 h (AID 1089).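 Note: growth of clinical yeast isolate S. cerevisiae YJM 789 seeded 1000 cells per well; test concentration not given here.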 To be noted: S. cerevisiae YJM789 growth, higher = more signal, called active from +8 up or from −8 down.
Assay [3] is described as follows: fission yeast growth modulation, primary screen, strain 972, OD600, 24 h, no modulator (AID 1090).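 Note: basal condition with compound alone and no growth modifier present; test concentration not given here.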 To be noted: S. pombe 972 growth, higher = more signal, called active from +8 up or from −8 down.
A short description of assay [4]: S. cerevisiae growth modulation with rapamycin, primary screen, strain BY4716, OD600, 96 h (AID 1091). Note: test concentration not given here. To be noted: higher = more signal, called active from +8 up or from −8 down.
In assay [5] the target is Torsin-1A-interacting protein 2 (Homo sapiens) (UniProt Q8NFQ8). The experiment in a line: LULL1 binders on small-molecule microarray, primary screen, cell lysate, human LULL1 lysate, 635/667 nm fluorescence (AID 1092).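 Note: probe is lysate of COS7 cells overexpressing human LULL1; score merges per-feature 667 nm fluorescence with signal-to-noise.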 To be noted: hLULL1 lysate binding, 635 nm fluorescence, higher = more signal.
Sequence of Torsin-1A-interacting protein 2 (Homo sapiens) (Q8NFQ8 whole entry, looked up): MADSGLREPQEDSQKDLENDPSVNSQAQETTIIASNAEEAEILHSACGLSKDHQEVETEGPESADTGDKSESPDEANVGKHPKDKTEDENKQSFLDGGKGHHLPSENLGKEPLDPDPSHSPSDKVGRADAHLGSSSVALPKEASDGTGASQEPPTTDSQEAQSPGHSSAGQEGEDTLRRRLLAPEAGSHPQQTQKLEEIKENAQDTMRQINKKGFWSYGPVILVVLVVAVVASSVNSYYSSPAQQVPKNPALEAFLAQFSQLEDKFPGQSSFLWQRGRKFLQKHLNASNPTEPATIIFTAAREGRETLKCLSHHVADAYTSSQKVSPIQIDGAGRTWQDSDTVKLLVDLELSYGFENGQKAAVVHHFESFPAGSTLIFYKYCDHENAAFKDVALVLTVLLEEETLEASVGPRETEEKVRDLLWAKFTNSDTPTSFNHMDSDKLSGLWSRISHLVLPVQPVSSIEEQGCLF
The nature of assay [6]: E. coli growth modulation, two-sided OD650, primary screen, E. coli filamentation project, strain DRC41, 24 h (AID 1093).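 Note: MC1000 strain lacking acrAB efflux and sulA so SOS filamentation is blocked; test concentration not given here.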 To be noted: OD650, 24 h, higher = more signal, called active from +8 up or from −8 down.
Assay [7] is described as follows: small-molecule microarray binders of probe aLefty2, primary screen, biochemical, biotinylated probe, 635/667 nm fluorescence (AID 1094).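 Note: score merges spot fluorescence near 667 nm with spot signal-to-noise ratio.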 To be noted: higher = more signal.
Assay [8] relates to Noggin (protein binding on small-molecule microarray). Description: Noggin binders on small-molecule microarray, primary screen, biochemical, 635/667 nm fluorescence (AID 1095).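 Note: score merges 667 nm feature fluorescence with signal to noise over triplicate slides.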 To be noted: 635 nm fluorescence, higher = more signal.
The target of assay [9] is Neurogenic locus notch homolog protein 3 (Homo sapiens) (UniProt Q9UM47). The experiment in a line: NOTCH3 binders on small-molecule microarray, primary screen, biochemical, 635/667 nm fluorescence (AID 1096). Particulars: NOTCH3 binding, 635 nm fluorescence, higher = more signal.
Sequence of Neurogenic locus notch homolog protein 3 (Homo sapiens) (Q9UM47 whole entry, looked up): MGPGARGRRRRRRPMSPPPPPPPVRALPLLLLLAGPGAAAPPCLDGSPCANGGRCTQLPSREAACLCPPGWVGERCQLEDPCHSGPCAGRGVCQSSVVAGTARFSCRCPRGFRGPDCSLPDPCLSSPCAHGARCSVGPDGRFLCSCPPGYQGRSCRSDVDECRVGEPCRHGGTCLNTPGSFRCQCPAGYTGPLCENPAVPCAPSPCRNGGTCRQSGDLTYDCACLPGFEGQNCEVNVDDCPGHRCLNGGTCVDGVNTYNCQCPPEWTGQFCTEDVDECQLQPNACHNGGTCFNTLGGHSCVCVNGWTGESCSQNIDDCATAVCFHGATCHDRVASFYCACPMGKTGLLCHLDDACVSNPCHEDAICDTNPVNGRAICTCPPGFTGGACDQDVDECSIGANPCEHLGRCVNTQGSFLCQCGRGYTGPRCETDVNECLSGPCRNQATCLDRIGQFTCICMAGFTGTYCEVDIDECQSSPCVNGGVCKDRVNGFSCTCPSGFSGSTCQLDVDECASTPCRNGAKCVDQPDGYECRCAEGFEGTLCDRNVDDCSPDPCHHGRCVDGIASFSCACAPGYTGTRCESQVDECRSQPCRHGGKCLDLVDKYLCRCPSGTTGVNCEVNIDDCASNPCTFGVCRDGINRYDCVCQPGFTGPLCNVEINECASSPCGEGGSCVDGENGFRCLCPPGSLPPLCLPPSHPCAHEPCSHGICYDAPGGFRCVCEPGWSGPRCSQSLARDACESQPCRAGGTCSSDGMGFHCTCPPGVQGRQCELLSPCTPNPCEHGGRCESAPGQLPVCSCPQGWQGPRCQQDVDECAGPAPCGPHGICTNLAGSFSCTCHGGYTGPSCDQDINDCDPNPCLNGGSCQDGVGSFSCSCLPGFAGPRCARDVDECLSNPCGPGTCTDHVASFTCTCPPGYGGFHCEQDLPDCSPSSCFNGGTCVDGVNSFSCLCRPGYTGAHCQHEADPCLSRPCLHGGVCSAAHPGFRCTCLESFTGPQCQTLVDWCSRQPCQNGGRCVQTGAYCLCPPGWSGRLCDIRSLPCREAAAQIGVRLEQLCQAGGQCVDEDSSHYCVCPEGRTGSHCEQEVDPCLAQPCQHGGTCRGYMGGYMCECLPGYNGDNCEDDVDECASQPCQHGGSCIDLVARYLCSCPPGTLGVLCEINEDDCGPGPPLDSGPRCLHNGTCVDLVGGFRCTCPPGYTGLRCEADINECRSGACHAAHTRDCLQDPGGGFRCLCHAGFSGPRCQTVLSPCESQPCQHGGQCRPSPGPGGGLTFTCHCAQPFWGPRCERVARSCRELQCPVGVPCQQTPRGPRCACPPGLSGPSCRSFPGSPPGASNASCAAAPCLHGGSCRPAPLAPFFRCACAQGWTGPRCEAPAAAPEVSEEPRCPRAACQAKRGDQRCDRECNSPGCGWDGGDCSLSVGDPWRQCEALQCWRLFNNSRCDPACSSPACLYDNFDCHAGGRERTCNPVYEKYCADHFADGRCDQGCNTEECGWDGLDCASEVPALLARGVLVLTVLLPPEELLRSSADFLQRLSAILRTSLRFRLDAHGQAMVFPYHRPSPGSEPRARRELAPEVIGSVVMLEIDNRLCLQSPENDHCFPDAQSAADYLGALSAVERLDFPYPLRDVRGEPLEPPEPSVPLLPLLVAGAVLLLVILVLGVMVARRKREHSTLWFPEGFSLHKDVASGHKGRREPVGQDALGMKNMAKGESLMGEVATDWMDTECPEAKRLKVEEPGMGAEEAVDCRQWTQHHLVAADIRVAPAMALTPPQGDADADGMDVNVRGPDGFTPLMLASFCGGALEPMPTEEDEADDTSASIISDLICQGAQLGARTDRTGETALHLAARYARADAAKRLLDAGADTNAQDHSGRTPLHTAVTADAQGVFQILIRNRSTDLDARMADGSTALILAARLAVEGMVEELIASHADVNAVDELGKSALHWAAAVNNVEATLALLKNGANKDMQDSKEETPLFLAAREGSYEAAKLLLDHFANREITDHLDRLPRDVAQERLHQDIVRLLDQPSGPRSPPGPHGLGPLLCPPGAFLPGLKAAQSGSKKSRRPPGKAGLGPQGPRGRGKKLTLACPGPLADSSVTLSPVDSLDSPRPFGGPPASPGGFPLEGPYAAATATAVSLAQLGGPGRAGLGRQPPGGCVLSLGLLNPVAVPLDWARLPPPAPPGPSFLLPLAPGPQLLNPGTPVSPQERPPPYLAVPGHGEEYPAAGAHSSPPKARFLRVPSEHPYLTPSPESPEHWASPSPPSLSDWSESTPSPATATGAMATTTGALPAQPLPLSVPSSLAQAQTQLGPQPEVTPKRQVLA
The nature of assay [10]: small-molecule microarray binders of probe aEGFR, primary screen, biochemical, biotinylated probe, 635/667 nm fluorescence (AID 1097).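 Note: probe is a biotinylated anti-EGFR antibody binding compounds printed on slides; score combines fluorescence near 667 nm and signal to noise of each spot.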 Particulars: higher = more signal.
Assay [11] deals with Plasmodium falciparum Sir2 (PF13_0152, Sir2A). The experiment in a line: pfSir2 binders on small-molecule microarrays, primary screen, biochemical, small-molecule microarray, 635 nm fluorescence (AID 1098).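 Note: score merges spot fluorescence intensity with its signal-to-noise ratio.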 Particulars: small-molecule microarray binding, fluorescence 635 nm; higher = more signal.
Assay [12] is described as follows: small-molecule microarray binders of probe aDKK1, primary screen, biochemical, biotinylated probe, 635/667 nm fluorescence (AID 1099).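 Note: score merges 667nm spot fluorescence with signal to noise across triplicate slides; reference of the scale not given here.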 To be noted: higher = more signal.
Assay [13] can be described thus: small-molecule microarray binders of probe aCHRDL2, primary screen, biochemical, biotinylated probe, 635/667 nm fluorescence (AID 1100). Particulars: higher = more signal.
Assay [14] in a line: splicing luciferase reporter signal modulators, primary screen, spliceosome inhibition project, cell-based, HEK293, splice +/- reporter (AID 1101).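 Note: HEK293 cells carrying a splicing-competent luciferase reporter gene; test concentration not given here.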 To be noted: luminescence, 24 h, higher = more signal, called active from +8 up or from −8 down.
Assay [15] deals with Fibroblast growth factor 10 (Homo sapiens) (UniProt O15520). Description: FGF10 binders on small-molecule microarrays, primary screen, biochemical, small-molecule microarray, 635 nm fluorescence (AID 1102). To be noted: FGF10 binding, fluorescence 635 nm, higher = more signal.
Sequence of Fibroblast growth factor 10 (Homo sapiens) (O15520 whole entry, looked up): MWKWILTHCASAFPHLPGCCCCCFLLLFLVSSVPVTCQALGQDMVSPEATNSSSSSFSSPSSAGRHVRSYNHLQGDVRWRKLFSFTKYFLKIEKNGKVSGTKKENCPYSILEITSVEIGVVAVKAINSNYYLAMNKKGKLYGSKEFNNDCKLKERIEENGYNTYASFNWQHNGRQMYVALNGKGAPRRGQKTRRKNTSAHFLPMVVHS
Assay [16] deals with glycogen synthase kinase-3 (GSK3A per assay name; protocol says GSK3B). The experiment in a line: GSK3 binders on small-molecule microarrays, primary screen, biochemical, small-molecule microarray, 635 nm fluorescence, GSK3A (AID 1103). Note: the record names both GSK3A and GSK3B. Particulars: small-molecule microarray binding, fluorescence 635 nm; higher = more signal.
For assay [17], the target named is Epidermal growth factor receptor (Homo sapiens) (UniProt P00533). The experiment in a line: EGFR binders on small-molecule microarrays, primary screen, biochemical, small-molecule microarray, 635 nm fluorescence (AID 1104).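 Note: score merges 667 nm emission intensity with spot signal to noise over triplicate slides.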 Particulars: EGFR binding, higher = more signal.
Sequence of Epidermal growth factor receptor (Homo sapiens) (P00533 whole entry, looked up): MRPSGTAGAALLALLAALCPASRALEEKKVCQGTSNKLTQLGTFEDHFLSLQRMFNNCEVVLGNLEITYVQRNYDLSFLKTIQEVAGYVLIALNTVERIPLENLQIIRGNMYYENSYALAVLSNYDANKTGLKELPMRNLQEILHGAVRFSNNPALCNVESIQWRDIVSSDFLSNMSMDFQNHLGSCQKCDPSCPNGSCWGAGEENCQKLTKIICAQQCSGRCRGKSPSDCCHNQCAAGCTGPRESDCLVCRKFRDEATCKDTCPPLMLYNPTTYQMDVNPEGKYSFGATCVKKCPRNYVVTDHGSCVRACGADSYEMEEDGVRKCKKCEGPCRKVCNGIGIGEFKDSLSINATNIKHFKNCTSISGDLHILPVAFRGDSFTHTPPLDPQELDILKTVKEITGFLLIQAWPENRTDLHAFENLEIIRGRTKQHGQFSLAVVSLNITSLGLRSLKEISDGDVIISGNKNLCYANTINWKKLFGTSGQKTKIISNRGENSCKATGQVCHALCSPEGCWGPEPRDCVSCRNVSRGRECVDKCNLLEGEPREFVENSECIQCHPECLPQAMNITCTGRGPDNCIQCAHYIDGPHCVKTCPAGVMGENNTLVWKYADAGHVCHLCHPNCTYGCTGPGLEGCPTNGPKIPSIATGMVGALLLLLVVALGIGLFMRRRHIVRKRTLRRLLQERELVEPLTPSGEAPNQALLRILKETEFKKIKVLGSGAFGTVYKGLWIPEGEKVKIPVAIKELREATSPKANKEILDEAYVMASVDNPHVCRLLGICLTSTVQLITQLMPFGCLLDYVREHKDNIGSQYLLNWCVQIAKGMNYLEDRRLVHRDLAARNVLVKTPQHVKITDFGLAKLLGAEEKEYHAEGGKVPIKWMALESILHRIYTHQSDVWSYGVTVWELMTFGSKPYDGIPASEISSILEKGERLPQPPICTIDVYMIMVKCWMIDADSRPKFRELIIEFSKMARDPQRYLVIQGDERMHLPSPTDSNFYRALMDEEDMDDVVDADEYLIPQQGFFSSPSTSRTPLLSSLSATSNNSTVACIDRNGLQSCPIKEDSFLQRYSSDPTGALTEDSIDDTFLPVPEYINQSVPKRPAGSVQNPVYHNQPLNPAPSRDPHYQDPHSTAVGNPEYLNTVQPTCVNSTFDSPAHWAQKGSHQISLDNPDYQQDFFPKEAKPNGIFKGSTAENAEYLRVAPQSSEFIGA
Assay [18] concerns the target Follistatin-related protein 3 (Homo sapiens) (UniProt O95633). Description: FSTL3 binders on small-molecule microarrays, primary screen, biochemical, small-molecule microarray, 635 nm fluorescence (AID 1105).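 Note: score merges emission near 667 nm and signal to noise per printed spot across three slides.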 To be noted: FSTL3 binding, higher = more signal.
Assay [19] concerns the target Dickkopf-related protein 1 (Homo sapiens) (UniProt O94907). Description: DKK1 binders on small-molecule microarrays, primary screen, biochemical, small-molecule microarray, 635 nm fluorescence scan (AID 1106).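 Note: score merges emission near 667 nm with signal to noise over three replicate slides.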 Particulars: DKK1 binding, higher = more signal.
In assay [20] the test system is Inhibin beta A chain (activin A). Description: INHBA (activin A) binders on microarrays, primary screen, biochemical, small-molecule microarray, 635 nm fluorescence scan (AID 1107).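 Note: mouse activin A protein probed at 4.33 µg/mL on printed slides; score merges bound-protein fluorescence near 667 nm with spot signal-to-noise.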 To be noted: small-molecule microarray binding, higher = more signal.

Sequence of Follistatin-related protein 3 (Homo sapiens) (O95633 whole entry, looked up): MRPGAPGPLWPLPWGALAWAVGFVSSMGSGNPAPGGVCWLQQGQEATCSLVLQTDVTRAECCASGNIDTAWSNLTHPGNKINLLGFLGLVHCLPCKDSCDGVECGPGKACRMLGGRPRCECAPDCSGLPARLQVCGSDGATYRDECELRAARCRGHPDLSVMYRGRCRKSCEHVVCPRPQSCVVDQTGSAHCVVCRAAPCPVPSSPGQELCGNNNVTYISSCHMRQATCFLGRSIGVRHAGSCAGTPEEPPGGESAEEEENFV
Sequence of Dickkopf-related protein 1 (Homo sapiens) (O94907 whole entry, looked up): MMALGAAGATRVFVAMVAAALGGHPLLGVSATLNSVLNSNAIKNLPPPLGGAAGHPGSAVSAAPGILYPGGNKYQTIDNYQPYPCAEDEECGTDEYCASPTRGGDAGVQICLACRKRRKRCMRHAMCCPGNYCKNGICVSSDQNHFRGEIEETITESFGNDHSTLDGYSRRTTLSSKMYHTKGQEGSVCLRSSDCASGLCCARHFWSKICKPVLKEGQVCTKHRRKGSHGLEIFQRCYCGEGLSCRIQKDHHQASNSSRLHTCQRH

For the molecule `NCCCCCCNC(=O)[C@@H]1C[C@@H]2C(=O)N[C@@H](CCCCN)C(=O)N2[C@@H]1c1cccc(OCCO)c1`, the composite z-score in assay [1] was 1.28; in assay [5], 2.14; in [7] it was 0.885; in assay [8], 0.763; in assay [9], 0.362; in assay [10] it was 0.393. The composite z-score was found to be 1.85 in assay [11]; 0.772 in [12]; 1.14 in assay [13]; 0.243 in [15]; 0.543 in [16]; 0.412 in assay [17]. In addition, the composite z-score in [18] was found to be 0.171; in assay [19] it was 1.64; in assay [20] it was 0.702. Also, the z-score in [2] was 0.825 (inactive); in [3], 0.962 (inactive); in assay [4] it was 0.487 (inactive); in [6], 0.398 (inactive); in assay [14], -0.615 (inactive).
For the molecule `C=C(COC)/C(=C/C[C@H](OC(C)=O)c1ccc(OCCO)cc1)c1cc(C(=O)OC)ccc1OC`, the composite z-score in assay [1] was 1.53; in assay [5] it was 0.914; in assay [7] it was -0.119; in assay [8] it was 1.68; in [9], 0.794; in assay [10], -0.126. In addition, the composite z-score was 1.38 in assay [11]; 0.0841 in assay [12]; -0.24 in assay [13]; 1.48 in [15]; 0.416 in [16]; 0.148 in assay [17]. Moreover, the composite z-score in assay [18] was found to be 0.924; in assay [19], 0.468; in [20] it was 0.72. Also, the z-score in assay [2] is 0.092 (inactive); in [3], -1.08 (inactive); in assay [4], -0.656 (inactive); in [6] it was 1.23 (inactive); in assay [14] it was -0.195 (inactive).
As to `COc1ccc(C#Cc2ccc3c(c2)[C@]2(C(=O)N3)[C@H](c3ccc(O)cc3)N3[C@H](c4ccccc4)[C@H](c4ccccc4)OC(=O)[C@H]3[C@@H]2C(=O)O)cc1`, the composite z-score in [1] was 0.525; in [5] it was 3.12; in [7], -0.383; in assay [8] it was -0.28; in assay [9], -0.17; in [10] it was -0.0507. Also, the composite z-score in assay [11] is 1.04; in assay [12] it was -0.901; in assay [13], -0.596; in assay [15], 0.368; in [16] it was 0.74; in [17], -0.209. Also, the composite z-score in assay [18] was -0.114; in [19], -0.474; in assay [20] it was 0.326. For the same molecule, the z-score is 1.11 (inactive) in assay [2]; -1.18 (inactive) in [3]; 0.0572 (inactive) in [4]; 1.43 (inactive) in assay [6]; -0.518 (inactive) in assay [14].
As to `CCCCN1CC=CC23O[C@@H]4/C=C\CCC(C)OC(=O)C4[C@H]2C(=O)N(C(CO)C(C)C)[C@@H]3C1=O` (stereo not given in full), the composite z-score was 0.738 in [1]; 2.77 in [5]; -0.166 in [7]; 0.21 in [8]; 0.395 in [9]; -0.123 in [10]. Moreover, the composite z-score in [11] is 1.73; in assay [12] it was -0.207; in assay [13] it was -0.176; in assay [15], 0.384; in assay [16], 0.347; in assay [17], -0.474. In addition, the composite z-score in assay [18] was 0.167; in assay [19], 0.125; in assay [20], 1.14. Further, the z-score is -0.824 (inactive) in assay [2]; -0.753 (inactive) in assay [3]; -0.528 (inactive) in assay [4]; -0.318 (inactive) in assay [6]; 0.0563 (inactive) in assay [14].
With `Cc1ccc(S[C@]2(C(=O)O)CC(=O)N(Cc3cc(C(F)(F)F)cc(C(F)(F)F)c3)[C@@H]2c2ccc(CO)cc2)cc1`, the composite z-score is -0.224 in assay [1]; 1.53 in assay [5]; -0.142 in assay [7]; -1.6 in assay [8]; -2.63 in [9]; -0.373 in assay [10]. Also, the composite z-score is 1.2 in assay [11]; 0.326 in assay [12]; 1.14 in assay [13]; -1.65 in [15]; -1.03 in assay [16]; -1.89 in assay [17]. Further, the composite z-score in assay [18] was -1.92; in assay [19], -2.26; in assay [20], -0.131. In addition, the z-score is 0.952 (inactive) in assay [2]; -0.539 (inactive) in assay [3]; -0.0248 (inactive) in assay [4]; -1.17 (inactive) in [6]; -0.262 (inactive) in assay [14].
